Source: the supplement of paper PMC10941209

Tested on: HFF
Test: cell viability relative to DMSO control; higher = less cytotoxic
Conditions: 1 µM; 72 h
Method: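 Single-dose cytotoxicity screen of the MMV Pandemic Response Box at 1 uM on human foreskin fibroblasts (HFF), 72 h at 37 C. Viability measured by MTT (OD 550 nm) and normalised to the DMSO control (% survival).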

Compound	cell viability [%]
Nc1nc2c(Cc3cccnc3)c[nH]c2c(=O)[nH]1	65.2
COc1ccc(C(C)(C)C)cc1NC(=O)C(=O)c1ccc(OCCN2CCOCC2)c2ccccc12	69.1
O=C(Nc1[nH]c(=O)ncc1F)c1ccccc1	64.8
Nc1nc(C(F)(F)F)cc2c1[nH]c(=O)n2Cc1ccccc1	65
CCOCc1nc2c(N)nc3ccccc3c2n1CC(C)(C)O	70.5
O=C(O)c1sccc1S(=O)(=O)n1ccc2cc(Br)ccc21	65.1
CN1c2ccc(Cl)cc2N(c2ccccc2)C(=O)c2cn(Cc3ccc(CN4CCOCC4)cc3)nc21	68.2
CN(C)[C@@H]1C(=O)C(C(N)=O)=C(O)[C@@]2(O)C(=O)C3=C(O)c4c(O)c(NC(=O)CN5CCCC5)cc(F)c4C[C@H]3C[C@@H]12	66
C=C(C)[C@@H]1CC[C@]2(C(=O)O)CC[C@]3(C)[C@H](CC[C@@H]4[C@@]5(C)CC[C@H](O)C(C)(C)[C@@H]5CC[C@]43C)[C@@H]12	69.3
COc1cc(NC(=O)CN2C(=O)NC(c3ccccc3)(c3ccccc3)C2=O)cc(OC)c1	61
Oc1ccc(NCc2ccccc2OCc2ccccc2)cc1	70.1
COC(=O)Nc1nc2cc(Sc3ccccc3)ccc2[nH]1	71.9
CC1CCc2c(N3CCC(O)CC3)c(F)cc3c(=O)c(C(=O)O)cn1c23 (stereo not given)	59.7
C(=C\c1nc2ccccc2[nH]1)/c1ccc2c(c1)OCO2	63.4
c1cnc(NCc2ccc(CNc3ncccn3)cc2)nc1	67.2
Nc1ccc(-c2nc3cc(C(F)(F)F)ccc3n2C23CC4CC(CC(C4)C2)C3)cc1	66.3
Cc1ccccc1NC(=O)Nc1cccc([N+](=O)[O-])c1	71.1
O=S(=O)(NCB(O)O)c1cc2c(Cl)ccc(Cl)c2s1	68
CCCCSc1nc(N)c2[nH]c(=O)c(=O)n(Cc3ccccc3)c2n1	67.5
O=C(CCCC(F)(F)F)N1CCC(c2nc(-c3nccs3)no2)CC1	67.4

Compound	cell viability [%]
O=C(O)c1ccc(-n2nc(-c3ccccc3O)nc2-c2ccccc2O)cc1	76.7
Cc1cc(-c2ccccc2)c(C(=O)C(=O)Nc2ccc(N3CCN(c4ncc(F)cn4)CC3)cc2)n1C	76.8
Nc1nc(F)nc2c1ncn2[C@H]1O[C@@H](CO)[C@H](O)[C@@H]1O	65
CN(C)CCCOc1ccc(-c2ccc3ncc4c(c3c2)n(C2CCOCC2)c(=O)n4C)cn1	60.6
O=C(NCc1ccc2c3c(cccc13)C(=O)N2)c1cccs1	62.2
CC(C)Nc1nc2cc(Cl)c(Cl)cc2n1[C@H]1O[C@@H](CO)[C@H](O)[C@@H]1O	67.8
Cc1cc(NS(=O)(=O)c2ccc(-c3ccc(F)cc3F)cc2)no1	69.4
CCC(C)n1ncn(-c2ccc(N3CCN(c4ccc(OCC5COC(Cn6cncn6)(c6ccc(Cl)cc6Cl)O5)cc4)CC3)cc2)c1=O (stereo not given)	78.2
CC[C@H](NC(=O)[C@H](C)NC)C(=O)N1C[C@@H](O)C[C@H]1Cc1c(-c2[nH]c3cc(F)ccc3c2C[C@@H]2C[C@H](O)CN2C(=O)[C@H](CC)NC(=O)[C@H](C)NC)[nH]c2cc(F)ccc12	31.2
OCCCCn1cnc2c(O)nc(NCc3ccc(Cl)c(Cl)c3)nc21	62.2
CN(C)CC(=O)Nc1ccc2[nH]c(=O)c3ccccc3c2c1	59.3
O=C(NCc1cccc2ccccc12)c1cccs1	66
CCCC(=O)OCCc1ccccc1	65.3
Nc1cc(-c2nc3ccccc3[nH]2)n[nH]c1=O	67.1
[N-]=[N+]=N[C@H]1C[C@H](n2ccc(=O)[nH]c2=O)O[C@@H]1CO	69.1
Cc1cc(CCOc2c(C)cc(-c3nnn(C)n3)cc2C)on1	69.2
CCOc1ccc(/C=N/NC(=O)C2CC2c2ccc(C(C)(C)C)cc2)cc1OCC (stereo not given)	57.3
O=C(CSc1nnc(Br)n1-c1ccc(C2CC2)c2ccccc12)Nc1ccc(C(=O)O)cc1Cl	66.5
COc1ccc(CNC(=O)C2CCN([C@H](C)c3cccc4ccccc34)CC2)cc1	62.6
COCCn1cnc2c(O)nc(Nc3ccccc3)nc21	61
